Several values for one entry are separate records, joined by “and”; a condition that tells them apart may be missing. Identical values can stand only once. The panel holds about 83,000 compounds, 20% with a hit somewhere; the sample as a whole holds those more often.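 Cells were grown in 96-well plates and exposed to the test compound at a single concentration for 48 hours; results are reported as percent growth, with values below 10 considered active.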 Activity calls are given as the source filed them.
What follows are compounds tested on HL-60(TB) leukemia (assay: NCI-60 one-dose screen, 48 h (100 = growth as untreated, 0 = no growth, -100 = all killed)). Conditions: 10 µM unless noted.

| SMILES | growth |
| --- | --- |
| CCOC(=O)c1cnc2c(OC)ccc(OC)c2c1Cl | 127% (inactive) |
| CC1Cc2c(Cl)ncnc2N(C)c2ccc(F)cc21 (stereo not given) | 91.6% (inactive) |
| Cc1ccc(-n2nnc3c(sc4ccccc43)c2=O)cc1 | 92.9% (inactive) |
| Cn1cc(-c2csc(-c3c[nH]c4ccc(Br)cc34)n2)c2ccnc(Cl)c21 | 66.8% (inactive) |
| O=c1oc2cc(OS(=O)(=O)c3ccc(F)cc3)ccc2c2c1CCCCC2 | 60.6% (inactive) |
| Clc1nc(Cl)c2ncn(C/C=C/Cn3cnc4c(Cl)nc(Cl)nc43)c2n1 | -2.68% (active) |
| CC/C(=C(\c1ccccc1)c1ccc(OCCNC)cc1)c1ccccc1 | 6.56% (active) |
| Cc1cc(Cl)ccc1Nc1nc(C(F)(F)F)ccc1C(=O)NCC(=O)N/N=C/c1c(Cl)cccc1Cl | 48.7% (inactive) |
| Nc1c(C(=O)Nc2cccc(Cl)c2Cl)sc2nc3c(cc12)C(=O)CCC3 | 96.6% (inactive) |
| CC(=O)[C@@H]1CC[C@]2(C(N)=O)CC[C@]3(C)[C@H](CC[C@@H]4[C@@]5(C)CCC(=O)C(C)(C)[C@@H]5CC[C@]43C)[C@@H]12 | 89.7% (inactive) |
| O=C(Nc1ccc(CN2CCc3nc4cc(O)c(O)cc4cc32)cc1)c1ccc(Cl)c(Cl)c1 | 114% (inactive) |
| O=C1c2cccnc2C(=O)c2c1c(C(=O)NCCCN1CCCCC1)c1ccccn21 | -29% (active) |
| CN(Cc1ccccc1)c1nc(Cl)c(C2CC(c3ccc(Cl)cc3)=Cc3[nH][nH]c(=O)c32)s1 (stereo not given) | 104% (inactive) |
| O=C(Cn1c(-c2ccc([N+](=O)[O-])cc2)nc2ccccc21)NNC(=O)c1cccnc1 | 65.9% (inactive) |
| Cc1ccc(-c2cc(-c3cccc(Nc4ccnc5cc(Cl)ccc45)c3)nc3nc(N)[nH]c(=O)c23)cc1 | 58% (inactive) |
| COc1ccc(COC(C)=O)cc1 | 112% (inactive) |
| CC(NC(N)=S)c1ccccc1 (stereo not given) | 96.7% (inactive) |
| Cn1cnc([N+](=O)[O-])c1Sc1ncnc2nc[nH]c12 | 73.5% (inactive) and 91.7% (inactive) |
| O=C1OC(=O)C2C1CC=CC2c1ccccc1 (stereo not given) | 69.1% (inactive) |
| COc1cc(-c2n/c(=C\c3c(O)[nH]c4ccccc34)cc3c2=Nc2ccccc2-3)cc(OC)c1OC | -15.3% (active) |

| SMILES | growth |
| --- | --- |
| CCc1cccc2c3c(sc12)C(c1ccc(Cl)cc1)C(C#N)=C(N)O3 (stereo not given) | -8.89% (active) |
| CCCCCCCCCCCCSC(=NC)NC | -37.6% (active) and 38.4% (inactive) |
| N#Cc1nnn(-c2ccc(S(N)(=O)=O)cc2)c1NCC(=O)c1ccccc1 | 88.4% (inactive) |
| O=C(c1cccc(C(=O)c2ccc3c4c(cccc24)C(=O)N(c2ccccc2)C3=O)c1)c1ccc2c3c(cccc13)C(=O)N(c1ccccc1)C2=O | 103% (inactive) |
| Cn1c(-c2nonc2NC(=O)c2ccc(F)cc2)nc2ccccc21 | -30.1% (active) |
| COc1ccc(Nc2cc(C)nc(NCc3ccccc3)n2)cc1 | 11.3% (inactive) |
| C[N+]1(CCC[N+]2(C)C[C@@H]3[C@H](C2)[C@@H]2C=C[C@H]3C2)CCOCC1 (stereo not given in full) | 122% (inactive) |
| Cc1ccc(-c2cc(-c3ccc(Cl)cc3)nc(NC(=O)c3cccnc3)n2)cc1 | 110% (inactive) |
| COc1ccc(/C=C/C(=O)Nc2cccnc2Nc2ccc(F)cc2)cc1 | 84.3% (inactive) |
| CCS(=O)(=O)c1cc(=O)[nH]c(=O)[nH]1 | 117% (inactive) |
| Cc1[nH]n(C(=O)c2ccncc2)c(=O)c1N=Nc1ccc(F)c(Cl)c1 | 36.5% (inactive) |
| Nc1ccc(N2CCOCC2)cc1 | 81.8% (inactive) |
| COc1ccc(-c2cnc(-c3ccc(F)cc3)[nH]2)cc1 | 74.9% (inactive) |
| O=c1[nH]cc(Cl)cc1O | 75.9% (inactive) |
| CCN(CC)CCOC(=O)c1cccnc1 | 101% (inactive) |
| Cc1ccc(/C=N/NC(N)=S)s1 | 101% (inactive) |
| CCOC(=O)C1=C(N)Oc2cc(OC)ccc2C1c1ccc(F)c(F)c1 (stereo not given) | -9% (active) |
| COC1C(=O)CCC2(CO2)C1(O)C1(C)OC1CCC(C)C (stereo not given) | 68% (inactive) |
| Cn1c2ccccc2c2nn(C(=O)c3ccccc3)c(=O)nc21 | 110% (inactive) |
| COc1ccc(NC2=NC(C)(CO)CS2)cc1 (stereo not given) | 91.1% (inactive) |

Reference: PubChem BioAssay (NCI)
